In PubChem BioAssay (Tox21):
Inconclusive results are not listed. Entries that show only a call come without a potency. Active and inactive are the calls of the source. Calls come from the whole dose curve.

target: Peroxisome proliferator-activated receptor delta (Homo sapiens) (UniProt Q03181); test: qHTS assay to identify small molecule agonists of the peroxisome proliferator-activated receptor delta (PPARd) signaling pathway (AID 743212); details: HEK293H PPARd-UAS-bla, beta-lactamase FRET ratio, 17 h; series mostly up to 62.6 µM
Excerpt: U.S. Tox21 Program National Center for Advancing Translational Sciences [NCATS] NIH Chemical Genomics Center [NCGC] U.S. Environmental Protection Agency [EPA] National Institutes of Environmental Health Sciences [NIEHS] National Toxicology Program [NTP] U.S. Food and Drug Administration [FDA] Tox21 Assay Overview: The peroxisome proliferator-activated receptors (PPARs) are lipid-activated transcription factors of the nuclear receptor superfamily with three distinct subtypes namely PPAR alpha, PPAR delta (PPARd) and PPAR gamma. All these subtypes heterodimerizes with Retinoid X receptor (RXR) and have different physiological functions. […] To identify the compounds that activate PPAR-delta signaling, GeneBLAzer PPAR delta UAS-bla HEK293H cell line (Invitrogen, Carlsbad, CA, USA) containing a beta-lactamase reporter gene under the control of an Upstream Activator Sequence (UAS) was used to screen the Tox21 compound library.
Tox21 Assay Protocol Summary: PPARd-bla cells were dispensed at 3000 cells/6uL/well in 1536-well black wall/clear bottom plates using a Multidrop Combi (Thermo Fisher Scientific, Waltham, MA) dispenser. After the assay plates were incubated at 37 C and 5% CO2 for 5 h, 23 nL of compounds dissolved in DMSO, positive controls or DMSO only was transferred to the assay plate by a Pintool station (Kalypsys, San Diego, CA). The assay plates were incubated at 37C for 17 h. After 1 uL of LiveBLAzerTM B/G FRET substrate was added using a Bioraptr Flying Reagent Dispenser (FRD) workstation (Beckman Coulter, Indianapolis, IN, USA), the plates were incubated at room temperature for 2 h, and fluorescence intensity was measured by an Envision plate reader (PerkinElmer, Shelton, CT).

Peroxisome proliferator-activated receptor delta (Homo sapiens), sequence (Q03181 whole entry, looked up): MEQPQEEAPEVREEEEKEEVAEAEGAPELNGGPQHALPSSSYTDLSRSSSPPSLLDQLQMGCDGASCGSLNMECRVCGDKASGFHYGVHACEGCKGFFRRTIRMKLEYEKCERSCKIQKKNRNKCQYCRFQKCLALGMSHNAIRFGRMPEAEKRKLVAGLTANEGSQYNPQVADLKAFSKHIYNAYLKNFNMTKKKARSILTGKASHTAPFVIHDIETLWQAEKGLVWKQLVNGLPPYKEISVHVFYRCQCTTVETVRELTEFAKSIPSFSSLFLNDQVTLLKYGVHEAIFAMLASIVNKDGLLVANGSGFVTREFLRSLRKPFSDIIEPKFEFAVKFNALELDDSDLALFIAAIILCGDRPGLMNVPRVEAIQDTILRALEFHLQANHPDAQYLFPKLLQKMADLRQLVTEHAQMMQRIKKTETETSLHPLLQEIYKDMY

| SMILES | Potency | activation |
| --- | --- | --- |
| COC(=O)c1cc(Cl)ccc1[N+](=O)[O-] | inactive |  |
| CC(COc1ccccc1)NC(C)C(O)c1ccc(O)cc1 (stereo not given) | inactive |  |
| CC(C)CCCCCCCOC(=O)c1ccc(C(=O)OCCCCCCCC(C)C)c(C(=O)OCCCCCCCC(C)C)c1 | inactive |  |
| CCc1cnc(C(=O)O)c(C(=O)O)c1 | inactive |  |
| Cc1cc(N)n(-c2ccccc2)n1 | inactive |  |
| O=C(O)c1ccccc1-n1cc(C(=O)O)c(=O)c2cc(Nc3c(F)cc(F)cc3Cl)c(Cl)cc21 | inactive |  |
| NC(=O)c1ccccc1C(N)=O | inactive |  |
| CC(C)CC(C)(C)C | inactive |  |
| c1ccc(-c2ccc(-c3ccccc3)cc2)cc1 | inactive |  |
| CC(C(=O)O)c1ccc2c(c1)Cc1cccnc1O2 (stereo not given) | inactive |  |
| Clc1ccccc1-c1nc(-c2ccncc2)no1 | inactive |  |
| C/C=C1\[C@H]2C=C(C)C[C@]1(N)c1ccc(=O)[nH]c1C2 | inactive |  |
| C=Cc1ccc(C=C)cc1 | inactive |  |
| Clc1cc(Cl)c2c(c1)N=C1CCCCCN1C2 | inactive |  |
| O=C(O)c1ccc2c(c1)nc(C(=O)NC1CCN(C3CC3)CC1)n2Cc1cc(-c2ccc(Cl)s2)on1 | inactive |  |
| C[C@H]1C[C@H]2[C@@H]3CCC4=CC(=O)C=C[C@]4(C)[C@@]3(F)[C@@H](O)C[C@]2(C)[C@@]1(O)C(=O)COP(=O)(O)O | inactive |  |
| CCOc1cc(OCC)c(C(C)=O)cc1OCC | inactive |  |
| C=C[Si]1(C)O[Si](C)(C=C)O[Si](C)(C=C)O[Si](C)(C=C)O1 (stereo not given) | inactive |  |
| FC(F)(Cl)C(F)(Cl)Cl | inactive |  |
| NC(=O)c1cc[n+](CC2=C(C(=O)[O-])N3C(=O)[C@@H](NC(=O)Cc4cccs4)[C@H]3SC2)cc1 | inactive |  |

| SMILES | Potency | activation |
| --- | --- | --- |
| Cc1cc(SC2=C(O)C[C@@](CCc3ccc(N)cc3)(C(C)C)OC2=O)c(C(C)(C)C)cc1CO | inactive |  |
| CC(C)=CCC[C@H](C)CCO | inactive |  |
| [O-][n+]1ccc(Cl)cc1 | inactive |  |
| CCCCC(CC)COCCC#N (stereo not given) | inactive |  |
| CC1(C)CC(O)CC(C)(C)N1[O] | inactive |  |
| CCCCCCCCNC | inactive |  |
| O=Cc1ccc(Cl)c([N+](=O)[O-])c1 | inactive |  |
| CC(=O)CC/C=C(\C)CC/C=C(\C)CC/C=C(\C)CCC=C(C)C | inactive |  |
| CC(CN=Cc1ccccc1O)N=Cc1ccccc1O (stereo not given) | inactive |  |
| COC=O |  | -8.76% [at 5.95 µM] (inactive) |
| Cc1ccc(S(=O)(=O)NC(=O)NC2CCCC2)cc1 | inactive |  |
| CCCCCCCCS | inactive |  |
| S=c1[nH][nH]c(=S)s1 | inactive |  |
| O=C(Nc1ccccc1)c1cc([N+](=O)[O-])ccc1Cl | inactive |  |
| O=C1C=CCCC1 | inactive |  |
| CC(C)(Cc1c[nH]c2ccccc12)NCC(O)COc1ccccc1C#N (stereo not given) | inactive |  |
| CC(C)(C)c1ccc(CCC=O)cc1 | inactive |  |
| O=C(O)c1ccc2cc(O)ccc2c1 | inactive |  |
| O=C(OCCCCCOC(=O)c1ccccc1)c1ccccc1 | inactive |  |
| CCCOC(C)=O | inactive |  |
